{
  "source": "PubChem BioAssay (NCI)",
  "note": "About 83,000 compounds went through this panel and 20% of them were active in at least one assay; those are over-represented in the sample as a whole.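 Single-concentration screen, 48 h exposure, 96-well plates. Endpoint: percent growth. Below 10 = active.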 Unmarked numbers belong to inactive results. The source made the active and inactive calls.",
  "data": [
    {"system": "SK-OV-3 ovarian", "assay": "NCI-60 one-dose screen, 48 h (100 = growth as untreated, 0 = no growth, -100 = all killed)", "conditions": "10 µM unless noted", "protocol": "Growth inhibition of the SK-OV-3 human tumor cell line is measured as a screen for anti-cancer activity. Cells are grown in 96 well plates and exposed to the test compound for 48 hours. Compounds are tested at a single concentration, which is 10^-5 M for most compounds. The reported endpoint is percent growth (GI% or GIPRCNT), where numbers from 0 - 100% represent growth inhibition, and numbers from -100% - 0 represent cell death. For example, a value of 40 represents 60% growth inhibition. A value of 0 means no net growth occurred over the course of the experiment. A value of -40 indicates 40% of cells at the beginning of the experiment died by the end of the experiment. A value of -100 means all cells are dead at the end of the experiment.\nNCI-60 Human Tumor Cell Lines Screen was performed using the standard one-dose NCI protocol, which is described in more detail at https://dtp.cancer.gov/discovery_development/nci-60/default.htm.\nCompounds with GIPRCNT values below 10 were considered active. Activity score was based on GIPRCNT using the following formula: […]\nScore is 0 for GIPRCNT values of 100 or above, 50 for GIPRCNT values of 0, and 100 for GIPRCNT values of -100.", "values": [
      {"smiles": "COc1cc(NCC(O)CN(CC(C)C)C2CCCC2)c2ncccc2c1", "note": "(stereo not given)", "growth": "93.3%"},
      {"smiles": "COc1cccc(/C=C2\\COc3ccc(-c4ccccc4)cc3C2=O)c1", "growth": "74.3%"},
      {"smiles": "O=C(CSc1nc2sc3c(c2c(=O)n1Cc1ccccc1)CCCC3)N1CCN(c2ccccc2)CC1", "growth": "92.1%"},
      {"smiles": "N#Cc1cc(-c2nc3ccccc3s2)c(=O)n(NS(=O)(=O)c2ccc(Cl)cc2)c1N", "growth": "83.7%"},
      {"smiles": "O=C1CCCN1c1cccc2cccnc12", "growth": "114%"},
      {"smiles": "CC1(C)NCCC[C@]2(C)[C@H]3CC=C4[C@@H]5C[C@@](C)(CO)CC[C@]5(C)CC[C@@]4(C)[C@]3(C)CC[C@@H]12", "growth": "93.1%"},
      {"smiles": "O=C1c2ccccc2-c2c1c1c(NCCCO)nc3ccccc3c1n2Cc1ccccc1", "growth": "23.8%"},
      {"smiles": "COc1ccc(CNCCN2C(=O)c3ccc4c5c(ccc(c35)C2=O)C(=O)N(CCNCc2ccc(OC)cc2)C4=O)cc1", "growth": "-68.1% (active)"},
      {"smiles": "COc1ccc(NC(=O)c2sc3nc(C)c(C(=O)CCc4cccc(OC)c4)cc3c2N)cc1", "growth": "70.5%"},
      {"smiles": "Cc1cn(-c2cc(C(=O)Nc3cccc(C#Cc4cccc5[nH]nc(N)c45)c3)cc(C(F)(F)F)c2)cn1", "growth": "72.6%"},
      {"smiles": "ClCC1(Cn2cnc3c(Cl)nc(Cl)nc32)COC1", "growth": "93.8%"},
      {"smiles": "COc1ccc(/C(C)=N/NC(=O)CSc2nc3ccccc3c(=O)n2Cc2ccc(S(N)(=O)=O)cc2)c(OC)c1", "growth": "114%"},
      {"smiles": "O=C1C(=O)c2c(nc3ncccn23)-c2ccccc21", "growth": "-97.9% (active)"},
      {"smiles": "N#Cc1c(NC(=O)c2cccc(Br)c2)sc2c1CCCC2", "growth": "85.2%"},
      {"smiles": "C=C(C)[C@@H]1CC[C@]2(C(=O)O)CC[C@]3(C)[C@H](CC[C@@H]4[C@@]5(C)C[C@@H](CC#Cc6ccc(Br)cc6)C(=O)C(C)(C)[C@@H]5CC[C@]43C)[C@@H]12", "growth": "50.5%"},
      {"smiles": "NC(=O)c1cccc(-c2cc(C(N)=O)ccc2Cl)c1", "growth": "88.9%"},
      {"smiles": "Nc1nc(SN=Nc2ccc(S(N)(=O)=O)cc2)c2[nH]cnc2n1", "growth": "7.11% (active)"},
      {"smiles": "Cc1[nH]n(C(=O)c2ccncc2)c(=O)c1N=Nc1ccc(F)c(Cl)c1", "growth": "103%"},
      {"smiles": "CC(=O)c1c[nH]c2ccc(-c3ccnc(Nc4ccc(NC(=O)C5CCCC5)c(CN5CCOCC5)c4)n3)cc12", "growth": "10.6%"},
      {"smiles": "O=S(=O)(c1cccc(NC2=Nc3cccc4cccc2c34)c1)N1CCCC1", "growth": "84.1%"},
      {"smiles": "CCOC(=O)c1c(SC)nn(-c2cc(=O)[nH]c3ccc(Br)cc23)c1N", "growth": "98.5%"},
      {"smiles": "COc1ccc(-c2nc(SC(C)C)nc(NNC(N)=O)c2C#N)cc1", "growth": "83.8%"},
      {"smiles": "CC[C@@]12C=CCN3CC[C@]4(c5cc(NC(=O)COc6cc(OCC(=O)Nc7cc8c(cc7OC)N(C)[C@H]7[C@@](O)(C(=O)OC)[C@H](OC(C)=O)[C@]9(CC)C=CCN%10CC[C@]87[C@@H]%109)cc7oc(-c8ccccc8)cc(=O)c67)c(OC)cc5N(C)[C@@H]4[C@](O)(C(=O)OC)[C@H]1OC(C)=O)[C@H]32", "growth": "23.5%"},
      {"smiles": "COc1cc(C2NC(c3cc(OC)c(OC)c(OC)c3)C(C#N)(C#N)C2(C#N)C#N)cc(OC)c1OC", "note": "(stereo not given)", "growth": "102%"},
      {"smiles": "CSc1nc(O)c(-c2ccccc2)c(=O)[nH]1", "growth": "116%"},
      {"smiles": "COc1cc2c(cc1[N+](=O)[O-])-c1ccc([N+](=O)[O-])cc1/C2=N/NC(N)=S", "growth": "96.5%"},
      {"smiles": "O=[N+]([O-])c1cccc(-c2nc(-c3ccc(Cl)cc3Cl)cn2-c2ccccc2)c1", "growth": "33.4%"},
      {"smiles": "CCCCCCCCCCCC(=O)C(CCCCCCCCCC)C(=O)Nc1ccccc1", "note": "(stereo not given)", "growth": "108%"},
      {"smiles": "CCCCCOc1ccc(/C=N/Nc2cc(C)nc3ccc(Br)cc23)cc1", "growth": "102%"},
      {"smiles": "CC(C)(C)OC(=O)N1C/C(=C\\c2ccoc2)C(=O)/C(=C/c2ccoc2)C1", "growth": "99.5%"},
      {"smiles": "CCN1C(=O)N(CC)C2NC(SC)=NC21", "note": "(stereo not given)", "growth": "104%"},
      {"smiles": "C=C(C)[C@@H]1CC[C@]2(C(=O)N3CCN(C)CC3)CC[C@]3(C)[C@H](CC[C@@H]4[C@@]5(C)CCC(=O)C(C)(C)[C@@H]5CC[C@]43C)[C@@H]12", "growth": "104%"},
      {"smiles": "NC(=O)c1ccc[n+](CC(=O)N2CCN(c3cc4c(cc3F)c(=O)c(C(=O)O)cn4C3CC3)CC2)c1", "growth": "117%"},
      {"smiles": "COc1ccc(C(=O)c2cc3c(N)c(C(=O)Nc4cccc5ccccc45)sc3nc2C)cc1", "growth": "32%"},
      {"smiles": "O=C1Nc2ccccc2/C1=C\\c1cccc(/C=C2/C(=O)Nc3ccccc32)n1", "growth": "-88.6% (active)"},
      {"smiles": "O=C1c2cccnc2C(=O)c2nc3cc(N4CCN(C5CC5)CC4)ccc3nc21", "growth": "-78.6% (active)"},
      {"smiles": "CC(C)(O)C1CCCN1C(=O)c1ccccc1I", "note": "(stereo not given)", "growth": "89.8%"},
      {"smiles": "CC(=O)N1N=C(c2cccc(Nc3ccncc3)c2)CC1c1ccc2c(c1)OCO2", "note": "(stereo not given)", "growth": "78.3%"},
      {"smiles": "O=C(Nc1ccc(Nc2ncccn2)cc1)NC1C=c2ccccc2=CC1", "note": "(stereo not given)", "growth": "106%"},
      {"smiles": "Cc1c2c(cc[n+]1Cc1ccccc1)c1ccc(OCc3ccccc3)cc1n2Cc1ccccc1", "growth": "7.67% (active)"}
    ]}
  ]
}
